# Test results as given in the supplement of paper PMC7411640.
# Counter-ions that a name gives are not always drawn.
# Tested on: MDA-MB-468
# Assay: phospho-S6 immunofluorescence (DAPI-normalised), per-plate z-score; higher = higher phospho-S6 signal (less pathway suppression)
# Settings: 24 h
# Procedure: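 GPCR-targeted compound library (MedChemExpress HY-L006) tested on MDA-MB-468 PTEN-null TNBC cells in 384-well plates at 0.1, 1 or 10 uM, combined with vehicle, GDC0941 450 nM or lapatinib 1 uM, for 24 h. Phospho-S6 (S240/244) immunofluorescence normalised to DAPI and expressed as a per-plate z-score; values are the mean of biological triplicates.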
SMILES,phospho-S6 immunofluorescence (z-score) (co-treatment: GDC0941 450 nM),phospho-S6 immunofluorescence (z-score) (co-treatment: lapatinib 1 uM),phospho-S6 immunofluorescence (z-score) (co-treatment: vehicle)
CCCC(C)(C)c1ccc2c(c1)OC(C)(C)[C@@H]1CC=C(C)C[C@@H]21 (compound 10 µM),2.38,1.8,2.21
CNCC(=O)c1ccc(O)c(O)c1 [Adrenalone (hydrochloride)] (compound 10 µM),0.18,1.2,0.39
CN1[C@@H]2CC[C@H]1C[C@@H](OC(=O)[C@H](CO)c1ccccc1)C2 [L-Hyoscyamine] (compound 10 µM),0.17,0.67,0.91
COc1ccc2c(c1OC)CN1CCc3cc4c(cc3C1C2)OCO4 (centres undefined) [Tetrahydroberberine] (compound 10 µM),-0.04,-1.09,-0.52
NCCc1cc(O)c(O)cc1O [Oxidopamine (hydrobromide)] (compound 10 µM),0.33,2.77,2.94
CC(C)C[C@H]1C(=O)N2CCC[C@H]2[C@]2(O)O[C@](NC(=O)[C@@H]3C=C4c5cccc6[nH]c(Br)c(c56)C[C@H]4N(C)C3)(C(C)C)C(=O)N12 [Bromocriptine (mesylate)] (compound 10 µM),-3.83,-3.57,-1.61
CC[N+](C)(CC)CCOC(=O)C(O)(c1ccccc1)c1ccccc1 [Methylbenactyzium Bromide] (compound 10 µM),-0.26,-0.59,-0.57
CN1C(=O)COc2c(C(=O)NC3CN4CCC3CC4)cc(Cl)cc21 (centres undefined) [Azasetron (hydrochloride)] (compound 10 µM),0.53,0.2,1.23
Cc1cccc(Cc2c[nH]cn2)c1C [Detomidine (hydrochloride)] (compound 10 µM),-1,0.28,0.19
CC(C)[C@@H](CN1CC[C@@](C)(c2cccc(O)c2)[C@@H](C)C1)NC(=O)[C@H]1Cc2ccc(O)cc2CN1 [JDTic (dihydrochloride)] (compound 10 µM),0.26,-2.5,0.81
CO[C@]12C[C@@H](COC(=O)c3cncc(Br)c3)CN(C)[C@@H]1Cc1cn(C)c3cccc2c13 [Nicergoline] (compound 10 µM),0.57,-0.56,-0.38
CCC1(c2cccc(O)c2)CCCCN(C)C1 (centres undefined) [Meptazinol (hydrochloride)] (compound 10 µM),0.48,0.25,0.11
C[C@H]1CNCCc2ccc(Cl)cc21 [Lorcaserin (Hydrochloride)] (compound 10 µM),-1,-0.25,-0.95
CCN(CCCCO)C(C)Cc1ccc(O)cc1 (centres undefined) [O-desmethyl Mebeverine alcohol (hydrochloride)] (compound 10 µM),-0.73,-0.03,-0.64
C[C@@H]1CN(Cc2ccc(F)cc2)CCN1C(=O)COc1ccc(Cl)cc1NC(N)=O (compound 10 µM),-3.5,-6.96,-8.26
O=c1[nH]c2ccccc2n1CCCN1CCC(n2c(=O)[nH]c3cc(Cl)ccc32)CC1 [Domperidone] (compound 10 µM),0.19,0.25,1.62
C[N@+]1(CC2CC2)CC[C@]23c4c5ccc(O)c4O[C@H]2C(=O)CC[C@@]3(O)[C@H]1C5 [Methylnaltrexone (Bromide)] (compound 10 µM),0.46,0.44,-0.66
CN1[C@@H]2CC[C@H]1C[C@@H](OC(=O)C(CO)c1ccccc1)C2 (some centres undefined) [Atropine (sulfate monohydrate)] (compound 10 µM),-1.09,-0.18,-0.82
O=C1Nc2ccccc2C2(CCN(CCc3ccc(C(F)(F)F)cc3)CC2)O1 (compound 10 µM),-3.3,-4.41,-4.38
COc1cc2c3c(c1OC)-c1ccccc1C[C@H]3N(C)CC2 [Nuciferine] (compound 10 µM),0.21,-0.74,0
C=CCN1C[C@H](C(=O)N(CCCN(C)C)C(=O)NCC)C[C@@H]2c3cccc4[nH]cc(c34)C[C@H]21 [Cabergoline] (compound 10 µM),0.82,-0.33,-0.33
O=C1CC[C@@]2(O)[C@H]3Cc4ccc(O)c5c4[C@@]2(CCN3CC2CC2)[C@H]1O5 [Naltrexone (Hydrochloride)] (compound 10 µM),0.88,0.25,1.41
CN(C)C(=O)Oc1cc(OC(=O)N(C)C)cc(C(O)CNC(C)(C)C)c1 (centres undefined) [Bambuterol (hydrochloride)] (compound 10 µM),-0.5,0.49,-0.4
